Out of some 5,500 compounds screened, about 2,000 (36%) were called active. Roughly 18% stayed inconclusive and do not appear here. No stated cut-off is given here; in the data, active means normalized growth mostly below about 0.91 (no sharp cut-off); inconclusive means no clear call, values can overlap the other calls; inactive means mostly above about 0.92. Some of the results follow. Where a SMILES comes first, the peptide text is derived from it. Bridges are numbered along the chain shown (N, C = ends). [ ]: non-standard residue; d: D form. The star is where a group is joined. ξ: configuration not given here. ξDab(CH2SO3H) = NC(CCNCS(=O)(=O)O)C(=O)O; Heptanoyl(6-Me) = CC(C)CCCCC(=O)*; Dab = NCC[CH](N)C(=O)O
Assay: chemical genetic growth profiling, strain panel (AID 1159580);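 further: tested at 20 µM; growth read once vehicle control cultures reached saturation at 30 °C; 1 = growth at the plate median or of vehicle wells; lower values mean less growth of the strain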
Details: growth OD

Measured: normalized growth

CCC(C)C1NC(=O)C(CCNCS(=O)(=O)O)NC(=O)C(NC(=O)C(CCNCS(=O)(=O)O)NC(=O)C(NC(=O)C(CCNCS(=O)(=O)O)NC(=O)CCCCC(C)C)C(C)O)CCNC(=O)C(C(C)O)NC(=O)C(CCNCS(=O)(=O)O)NC(=O)C(CCNCS(=O)(=O)O)NC(=O)C(C(C)CC)NC1=O (configuration not stated) ({Heptanoyl(6-Me)}-[ξDab(CH2SO3H)]T[ξDab(CH2SO3H)][Dab][ξDab(CH2SO3H)]II[ξDab(CH2SO3H)][ξDab(CH2SO3H)]T; lactam 4-C; configuration not given here)
inactive: S. cerevisiae deletion strains, locus YJR075W, strain HOC1, active compounds read low 1 | S. cerevisiae deletion strains, locus YKL009W, strain mrt4, active compounds read low 0.986 | S. cerevisiae deletion strains, locus YKL068W, active compounds read low 0.964 | S. cerevisiae deletion strains, locus YKL085W, strain MDH1 (second series), active compounds read low 0.951 | S. cerevisiae deletion strains, locus YKL085W, strain MDH1, active compounds read low 0.951 | S. cerevisiae deletion strains, locus YKL160W, strain elf1, active compounds read low 1.02 | S. cerevisiae deletion strains, locus YKL190W, strain CNB1, active compounds read low 0.969 | S. cerevisiae deletion strains, locus YKR001C, strain vps1, active compounds read low 0.972 | S. cerevisiae deletion strains, locus YKR026C, strain gcn3, active compounds read low 0.98 | S. cerevisiae deletion strains, locus YKR091W, strain srl3, active compounds read low 0.98 | S. cerevisiae deletion strains, locus YLL001W, strain dnm1, active compounds read low 0.994 | S. cerevisiae deletion strains, locus YLL026W, active compounds read low 0.997 | S. cerevisiae deletion strains, locus YLL041C, strain sdh2, active compounds read low 0.993 | S. cerevisiae deletion strains, locus YLR027C, strain aat2, active compounds read low 0.995 | S. cerevisiae deletion strains, locus YLR039C, strain RIC1, active compounds read low 0.962 | S. cerevisiae deletion strains, locus YLR058C, strain SHM2, active compounds read low 0.988 | S. cerevisiae deletion strains, locus YLR102C, strain apc9, active compounds read low 0.962 | S. cerevisiae deletion strains, locus YLR113W, strain HOG1, active compounds read low 1.1 | S. cerevisiae deletion strains, locus YLR221C, strain rsa3, active compounds read low 0.99 | S. cerevisiae deletion strains, locus YLR258W, strain gsy2, active compounds read low 0.99 | S. cerevisiae deletion strains, locus YLR262C, strain YPT6 (second series), active compounds read low 0.997 | S. cerevisiae deletion strains, locus YLR262C, strain YPT6, active compounds read low 0.992 | S. cerevisiae deletion strains, locus YLR268W, strain sec22, active compounds read low 0.978 | S. cerevisiae deletion strains, locus YLR320W, strain mms22, active compounds read low 0.96 | S. cerevisiae deletion strains, locus YLR330W, strain CHS5, active compounds read low 0.968 | S. cerevisiae deletion strains, locus YLR342W, strain FKS1 (second series), active compounds read low 1.02 | S. cerevisiae deletion strains, locus YLR342W, strain FKS1, active compounds read low 1 | S. cerevisiae deletion strains, locus YLR357W, strain rsc2, active compounds read low 0.963 | S. cerevisiae deletion strains, locus YLR370C, strain arc18, active compounds read low 0.979 | S. cerevisiae deletion strains, locus YLR371W, strain rom2, active compounds read low 0.962 | S. cerevisiae deletion strains, locus YLR384C, strain iki3, active compounds read low 0.998 | S. cerevisiae deletion strains, locus YLR418C, strain cdc73, active compounds read low 0.989 | S. cerevisiae deletion strains, locus YML016C, strain PPZ1, active compounds read low 0.978 | S. cerevisiae deletion strains, locus YML032C, strain rad52, active compounds read low 0.963 | S. cerevisiae deletion strains, locus YML120C, strain ndi1, active compounds read low 0.971 | S. cerevisiae deletion strains, locus YML124C, strain tub3, active compounds read low 0.964 | S. cerevisiae deletion strains, locus YMR058W, strain fet3, active compounds read low 0.987 | S. cerevisiae deletion strains, locus YMR078C, strain ctf18, active compounds read low 0.976 | S. cerevisiae deletion strains, locus YMR125W, strain sto1, active compounds read low 0.973 | S. cerevisiae deletion strains, locus YMR129W, active compounds read low 0.979 | S. cerevisiae deletion strains, locus YMR205C, strain PFK2, active compounds read low 0.958 | S. cerevisiae deletion strains, locus YMR223W, strain ubp8, active compounds read low 0.99 | S. cerevisiae deletion strains, locus YMR231W, strain pep5, active compounds read low 0.987 | S. cerevisiae deletion strains, locus YMR263W, strain SAP30, active compounds read low 0.985 | S. cerevisiae deletion strains, locus YMR307W, strain GAS1, active compounds read low 1.12 | S. cerevisiae deletion strains, locus YNL067W, strain RPL9B, active compounds read low 0.991 | S. cerevisiae deletion strains, locus YNL071W, strain lat1, active compounds read low 0.981 | S. cerevisiae deletion strains, locus YNL128W, strain TEP1, active compounds read low 0.971 | S. cerevisiae deletion strains, locus YNL153C, strain GIM3, active compounds read low 0.987 | S. cerevisiae deletion strains, locus YNL183C, strain NPR1, active compounds read low 0.935 | S. cerevisiae deletion strains, locus YNL209W, strain ssb2, active compounds read low 1.02 | S. cerevisiae deletion strains, locus YNL233W, strain BNI4, active compounds read low 0.996 | S. cerevisiae deletion strains, locus YNL248C, strain rpa49, active compounds read low 1.02 | S. cerevisiae deletion strains, locus YNL250W, strain rad50, active compounds read low 0.95 | S. cerevisiae deletion strains, locus YNL271C, strain bni1, active compounds read low 0.963 | S. cerevisiae deletion strains, locus YNL298W, strain CLA4, active compounds read low 0.974 | S. cerevisiae deletion strains, locus YNL307C, strain MCK1, active compounds read low 0.982 | S. cerevisiae deletion strains, locus YNL322C, strain KRE1 (second series), active compounds read low 0.983 | S. cerevisiae deletion strains, locus YNL322C, strain KRE1, active compounds read low 0.972 | S. cerevisiae deletion strains, locus YNR049C, strain mso1, active compounds read low 0.994 | S. cerevisiae deletion strains, locus YNR052C, strain pop2, active compounds read low 0.968 | S. cerevisiae deletion strains, locus YOL006C, strain TOP1, active compounds read low 1.02 | S. cerevisiae deletion strains, locus YOL012C, strain htz1 0.945 | S. cerevisiae deletion strains, locus YOL147C, strain pex11, active compounds read low 0.982 | S. cerevisiae deletion strains, locus YOR001W, strain rrp6, active compounds read low 0.961 | S. cerevisiae deletion strains, locus YOR061W, strain CKA2, active compounds read low 0.978 | S. cerevisiae deletion strains, locus YOR069W, strain VPS5, active compounds read low 0.983 | S. cerevisiae deletion strains, locus YOR070C, strain gyp1, active compounds read low 0.996 | S. cerevisiae deletion strains, locus YOR080W, strain dia2, active compounds read low 0.984 | S. cerevisiae deletion strains, locus YOR083W, strain WHI5, active compounds read low 0.987 | S. cerevisiae deletion strains, locus YOR106W, strain vam3, active compounds read low 1.03 | S. cerevisiae deletion strains, locus YOR136W, strain idh2, active compounds read low 0.966 | S. cerevisiae deletion strains, locus YOR144C, strain elg1, active compounds read low 0.962 | S. cerevisiae deletion strains, locus YOR184W, strain ser1, active compounds read low 1.01 | S. cerevisiae deletion strains, locus YOR231W, strain MKK1, active compounds read low 0.998 | S. cerevisiae deletion strains, locus YOR265W, strain rbl2, active compounds read low 0.998 | S. cerevisiae deletion strains, locus YOR270C, strain vph1, active compounds read low 0.834 | S. cerevisiae deletion strains, locus YOR290C, strain snf2, active compounds read low 1.01 | S. cerevisiae deletion strains, locus YOR316C, strain cot1, active compounds read low 0.947 | S. cerevisiae deletion strains, locus YPL051W, strain arl3, active compounds read low 1 | S. cerevisiae deletion strains, locus YPL055C, strain LGE1, active compounds read low 0.991 | S. cerevisiae deletion strains, locus YPL078C, strain atp4, active compounds read low 0.998 | S. cerevisiae deletion strains, locus YPL106C, strain sse1, active compounds read low 0.941 | S. cerevisiae deletion strains, locus YPL240C, strain hsp82, active compounds read low 0.988 | S. cerevisiae deletion strains, locus YPL241C, strain CIN2, active compounds read low 0.974 | S. cerevisiae deletion strains, locus YPL256C, strain CLN2, active compounds read low 1.06 | S. cerevisiae deletion strains, locus YPR119W, strain clb2, active compounds read low 0.955 | S. cerevisiae deletion strains, locus YPR141C, strain kar3, active compounds read low 0.937 | S. cerevisiae deletion strains, locus YPR163C, strain tif3, active compounds read low 0.971 | S. cerevisiae deletion strains, locus YPR167C, strain met16, active compounds read low 0.945 | S. cerevisiae deletion strains, strain wtn01, active compounds read low 0.973 | S. cerevisiae strains, strain wild type, active compounds read low 0.98

— PubChem BioAssay AID1159580 (chemical genetic matrix, 2015)
